Screens deposited in PubChem by several laboratories.
Compounds with a hit are over-represented: about 2.7% of the library has one in this group of screens.
F508del corr: CFTR F508del correction in bronchial cells | CFBE cells, YFP halide quenching; stimulated with forskolin plus potentiator P3; % fluorescence drop versus neutral controls | activity (quench increase), % at 7.58 µM | 0.36% of 350,000 active;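 active = mean added fluorescence quench of at least 8% versus neutral control, with both replicates also reaching 8%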;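 also: cells transiently co-express mutant CFTR-F508del with the halide-sensitive YFP; corrector assay measuring rescue of mutant channel to the surface after 24 h compound exposure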
SKN-1 block: inhibitors of C. elegans SKN-1; 0.49% of 360,000 active; inhibition, % at 21.8 µM; C. elegans VP596 Pgst-4::GFP/RFP ratio, acrylamide-induced, 24 h;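 active = interference check ratio from 0.5 to 1.5 plus GFP to RFP signal ratio inhibition reaching or exceeding a fixed threshold, cut at about 30% in these data, passing the limit was not always enough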
NRP1-CendR mod: NRP-1/CendR interaction modulation; O14786; FAM-RPARPAR peptide binding to NRP-1, fluorescence polarization; inhibition, % at 25 µM; 0.85% of 360,000 active; AID 602438;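 active = inhibition or corrected inhibition above about 18%, plus a signal ratio from 0.5 to 1.5, limit read from the data, passing the limit was not always enough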
MPTP block: blocks calcium-induced mitochondrial swelling; isolated mouse mitochondria, Ca2+ swelling absorbance, 30 min; inhibition, % at 10 µM; 1.4% of 360,000 active; AID 602449;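 active = inhibition of 50% or more, scaled per plate between neutral and stimulator controls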
ATG4B inh: blocks human ATG4B protease cleavage of LC3 substrate; inhibition, % at 8.33 µM; ATG4B cleavage of LC3-PLA2, NBD-HPC fluorescence, 1 h; 0.51% of 340,000 active; AID 504462; Q9Y4P1; in the data active = inhibition above about 40%
Target sequence (Q9Y4P1 whole entry, looked up): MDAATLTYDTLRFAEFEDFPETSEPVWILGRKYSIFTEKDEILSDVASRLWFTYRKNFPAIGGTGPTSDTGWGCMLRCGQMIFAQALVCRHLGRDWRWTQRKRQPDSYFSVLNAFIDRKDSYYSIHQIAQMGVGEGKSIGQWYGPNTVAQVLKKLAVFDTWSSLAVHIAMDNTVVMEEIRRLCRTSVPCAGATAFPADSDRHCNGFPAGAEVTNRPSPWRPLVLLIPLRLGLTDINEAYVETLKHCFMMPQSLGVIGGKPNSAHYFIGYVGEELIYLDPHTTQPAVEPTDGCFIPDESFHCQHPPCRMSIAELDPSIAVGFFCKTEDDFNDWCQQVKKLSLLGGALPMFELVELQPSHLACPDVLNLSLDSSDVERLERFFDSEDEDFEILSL
Of the large screens only hits and unclear results are named; the others gave an inactive call.

COc1ccc(OC)c(-c2nnc3n2N=C(c2ccc(OC)c(OC)c2)CS3)c1	F508del corr 9.5
COc1cccc(C#Cc2ccc3c(c2)O[C@@H](CN(C)C)[C@@H](C)CN([C@@H](C)CO)S3(=O)=O)c1	none (no result: SKN-1 block, NRP1-CendR mod, MPTP block, ATG4B inh)
O=C(N[C@@H]1CC[C@H](CCn2cc(C3(O)CCCC3)nn2)O[C@@H]1CO)C1CCC1	none (no result: SKN-1 block, NRP1-CendR mod, MPTP block, ATG4B inh)
Cc1cccc(C)c1Nc1nnc(SCC(=O)Nc2cc(S(=O)(=O)N3CCCCC3)ccc2Cl)s1	NRP1-CendR mod 26 (no result: F508del corr)
COc1ccc(NC(=O)N(C)C[C@H]2Oc3ncc(C4=CCCC4)cc3C(=O)N([C@@H](C)CO)C[C@@H]2C)cc1	none (no result: SKN-1 block, NRP1-CendR mod, MPTP block, ATG4B inh)
O=C(Nc1ccc(Cl)cn1)c1cccc2ccccc12	F508del corr 13
C=CC(C)(C)c1[nH]cnc1/C=C1\NC(=O)C(C(C)C)NC1=O (stereo not drawn)	F508del corr 8.5
Cc1cccc(COc2ccccc2C(=O)NC2CCC(O)CC2)c1 (stereo not drawn)	F508del corr 8.2
Cc1ccc(C(=O)Nc2nc(-c3ccc(F)cc3)cs2)o1	SKN-1 block 35.7
c1ccc(CSc2nnc(-c3cccs3)o2)cc1	SKN-1 block 61.2 (no result: F508del corr)
COc1ccc(C(=O)N2CCC(C)(C(=O)NS(=O)(=O)C3CC3)C2)cc1F (stereo not drawn)	NRP1-CendR mod 22 (no result: ATG4B inh)
COc1ccccc1NC(=S)NN=C(C)c1ccccn1	F508del corr 8.5
COc1cccc(-c2cc3onc(-c4ccccc4)c3c(=O)n2C)c1	NRP1-CendR mod 18
Cc1ccc(F)cc1NCC(=O)Nc1ccc(Cl)cc1F	none (no result: F508del corr)
COc1cc2sc3cc(NCc4ccc(C)o4)ccc3c(=O)c2cc1OC	SKN-1 block 37
Cc1cccc(-c2cc(C(=O)Nc3c(C)n(C)n(-c4ccccc4)c3=O)c3ccccc3n2)c1	NRP1-CendR mod 33
Cc1ccc(S(=O)(=O)N(C)C[C@@H]2OCCCC[C@H](C)Oc3ccc(NC(=O)CCC(F)(F)F)cc3C(=O)N([C@H](C)CO)C[C@H]2C)cc1	none (no result: SKN-1 block, NRP1-CendR mod, MPTP block, ATG4B inh)
COCc1cn(CC[C@@H]2CC[C@H](NC(=O)CCN3CCCCC3)[C@@H](CO)O2)nn1	none (no result: SKN-1 block, NRP1-CendR mod, MPTP block, ATG4B inh)
COc1ccc(-c2ccc(OC)c([C@H]3[C@H]4C=CC[C@@H](C)[C@@H]4C(=O)N3Cc3ccccc3)c2)cc1C	NRP1-CendR mod 29
Cc1[nH]n(-c2ccccc2)c(=S)c1C=Nc1cccc([N+](=O)[O-])c1	NRP1-CendR mod 24 (no result: F508del corr)
O=C(OCn1nnc2ccccc2c1=O)c1ccc(O)cc1	none
C[C@H](CO)N1C[C@H](C)[C@H](CN(C)C(=O)Nc2cccc3ccccc23)Oc2ccc(NS(=O)(=O)c3ccc(F)cc3)cc2C1=O	none (no result: SKN-1 block, NRP1-CendR mod, MPTP block, ATG4B inh)
COc1ccc(CN(CCCN2CCOCC2)C(=O)Nc2cccc(Cl)c2)cc1OC	NRP1-CendR mod 27 (no result: F508del corr)
COc1ccc(C2=Nn3c(nnc3-c3ccccc3F)SC2)cc1OC1CCCC1	F508del corr 13.1
CC=Cc1ccc2n(c1=O)C[C@@H]1[C@@H](CO)[C@H](C(=O)NCCN3CCCCC3)N(C(C)=O)[C@H]21 (mixture of isomers)	none (no result: SKN-1 block, NRP1-CendR mod, MPTP block, ATG4B inh)
O=C(Nc1ccc(Cl)cn1)c1ccccc1[N+](=O)[O-]	none
N/C(=N\OC(=O)c1ccc(Cl)cc1Cl)c1ccccc1	SKN-1 block 56 (no result: F508del corr)
Cn1c(COc2ccccc2O)[n+](C)c2ccccc21	none
Cc1cccc(N(CC(=O)NC2CCCC2)C(=O)CS(=O)CC(=O)Nc2ccc3c(c2)OCO3)c1C (stereo not drawn)	NRP1-CendR mod 28 (no result: F508del corr)
CCn1nc(C)c(CN2CCC(n3nccc3NC(=O)Cc3ccccc3)CC2)c1C	NRP1-CendR mod 21
CCOc1cc(/C=C2\SC(=S)N(C(C(=O)O)c3ccccc3)C2=O)ccc1O (stereo not drawn)	F508del corr 14
C[C@H]1CCCCO[C@H](CN(C)S(=O)(=O)c2cn(C)cn2)[C@@H](C)CN([C@@H](C)CO)C(=O)c2cc(NC(=O)Nc3ccc4c(c3)OCO4)ccc2O1	none (no result: SKN-1 block, NRP1-CendR mod, MPTP block, ATG4B inh)
CO[C@H]1CN(C)C(=O)c2ccc(NS(=O)(=O)c3cccc(C)c3)cc2OC[C@@H](C)NC[C@H]1C	none (no result: SKN-1 block, NRP1-CendR mod, MPTP block, ATG4B inh)
COc1cccc(-c2nc(N3CCN(C)CC3)c3ccccc3n2)c1O	F508del corr 14
O=C(Cn1c(-c2ccccc2Cl)nc2ccccc21)Nc1cccc(Cl)c1	NRP1-CendR mod 21
COc1ccccc1NC(=O)Nc1ccc(Cl)c(S(=O)(=O)Nc2ccccc2OC)c1	none (no result: F508del corr)
O=C(Nc1ccc(OC(F)(F)F)cc1)Nc1cccnc1	none
CNC(=O)C[C@@H]1CC[C@@H]2[C@H](COC[C@H](O)CN2S(=O)(=O)c2ccccc2Cl)O1	NRP1-CendR mod 32 (no result: ATG4B inh)
CCOc1cc(OCC)c(C(C)=O)cc1OCC	F508del corr 8.4
CCCC(=O)Nc1ccc2c(c1)OC[C@@H](C)N(C(=O)Cc1cccnc1)C[C@@H](C)[C@H](OC)CN(C)C2=O	none (no result: SKN-1 block, NRP1-CendR mod, MPTP block, ATG4B inh)
CN(C)C(=O)[C@H]1[C@H](CO)[C@H]2Cn3c(ccc(-c4ccncc4)c3=O)[C@H]2N1Cc1ccccc1F	none (no result: SKN-1 block, NRP1-CendR mod, MPTP block, ATG4B inh)
Oc1cc(CNCc2ccccc2)c(O)cc1CNCc1ccccc1	NRP1-CendR mod 28
C/C(=N\NC(=O)c1ccc(Cl)c(Cl)c1)c1ccc(Br)s1	none (no result: F508del corr)
COCOc1cccc(CN2CCC(C)(Oc3cccc(C#N)c3)C2)c1 (stereo not drawn)	F508del corr 8.7 (no result: ATG4B inh)
O=C(COC(=O)Cc1ccsc1)Nc1cccc(F)c1	F508del corr 16
Cc1ccc(NC(=O)c2cc(Cl)nc3ccccc23)cc1	none (no result: F508del corr)
CC(=O)c1ccc(NC(=O)CSc2nnc(Cn3cnc4ccccc43)o2)cc1	none
Cc1noc(C)c1NC(=O)Nc1ccc2c(c1)C(=O)N([C@H](C)CO)C[C@H](C)[C@H](CN(C)C)OCCCC[C@@H](C)O2	none (no result: SKN-1 block, NRP1-CendR mod, MPTP block, ATG4B inh)
Cc1ccc(NC(=S)NNc2ncc(C(F)(F)F)cc2Cl)cc1	none (no result: F508del corr)
O=C1/C(=C\c2ccc(O)c(O)c2)SC(=S)N1Cc1ccccc1	none
CC(C)NC(=O)N(C)C[C@@H]1Oc2cc(C#C[C@@H](C)O)ccc2S(=O)(=O)N([C@@H](C)CO)C[C@@H]1C	none (no result: SKN-1 block, NRP1-CendR mod, MPTP block, ATG4B inh)
COc1ccccc1OC(=O)CCN1c2ccccc2Sc2ccccc21	none (no result: F508del corr)
O=C(NC(Cc1ccccc1)C(=O)N1CCN(S(=O)(=O)c2ccccc2F)CC1)c1ccccc1 (stereo not drawn)	F508del corr 8.7
C=C(C)COc1ccc(-c2[nH]ncc2-c2ccccc2)c(O)c1	NRP1-CendR mod 25.3 (no result: F508del corr)
COc1ccc(C2=Nn3c(nnc3-c3ccccc3F)SC2)cc1OC1CCOC1 (stereo not drawn)	F508del corr 11.1
